{
  "source": "the supplement of paper PMC11417369",
  "note": "± gives the standard deviation of the averaged measurements. In all, about 25,000 sequences were measured (“ln(normalized median fluorescence intensity)”: median about 10, highest 2% from about 12 on). Many of the other results were omitted from the sample, so the highest values are more common in it than they were.",
  "data": [
    {"test_system": "PfAP2-G AP2 domain (GST-tagged)", "experiment": "gcPBM binding intensity (ln(normalized median fluorescence intensity)); higher = stronger DNA binding", "outline": "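The binding buffer was 1× PBS containing 1% milk, 0.2 mg/ml BSA, 0.5% salmon testes DNA and 0.03% Triton X-100. In it, GST-tagged P. falciparum DNA-binding domains expressed in E. coli were applied for 1 h to an Agilent 4 × 180k array of primer-extended double-stranded 36-bp intergenic genomic probes plus negative controls. Binding intensity, read with Alexa488 anti-GST antibody and a 488 nm scan, is the highest Masliner-normalised natural-log median intensity across replicate spots of either probe orientation.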", "values": [
      {"sequence": "GACAAAATGATAGGGACACACAATATCAATGTTTAA [CACACA_site765]", "gcPBM binding intensity (ln)": "10.7 ± 0.51"},
      {"sequence": "ATAATTTCAATATTTAATATCATATATATATATTTT [GTGCAC_negctrl_site713]", "gcPBM binding intensity (ln)": "9.56 ± 0.13"},
      {"sequence": "TCATATATATTATACACACACATATATAAATATATA [CACACA_site967]", "gcPBM binding intensity (ln)": "10 ± 0.23"},
      {"sequence": "ATTATATATATCAGGTGTACGTAAAAAAAATGGACG [XGTACX_site1028]", "gcPBM binding intensity (ln)": "11.9 ± 0.81"},
      {"sequence": "TTATTAAAAATGGTATGTACGCACATAATATATATA [XGTACX_site3230]", "gcPBM binding intensity (ln)": "11.5 ± 0.71"},
      {"sequence": "AAAATATATATATATATATATATATGTATACTCCTA [XGTACX_negctrl_site312]", "gcPBM binding intensity (ln)": "10 ± 0.29"},
      {"sequence": "ACAATATGCAAAAAGTGTACACATTCATTTATATAA [XGTACX_site1061]", "gcPBM binding intensity (ln)": "11.7 ± 0.86"},
      {"sequence": "TTATAATATATATGTAGTACTGTTTTTTTCTATTTT [XGTACX_site7749]", "gcPBM binding intensity (ln)": "11 ± 0.63"},
      {"sequence": "ATGTGATATAAGTACACACACATATGTATATAGAAT [CACACA_site1823]", "gcPBM binding intensity (ln)": "11.5 ± 1.1"},
      {"sequence": "ATATAAATGAATATATGTACATATATATATATATAT [XGTACX_site6361]", "gcPBM binding intensity (ln)": "11.2 ± 0.52"},
      {"sequence": "TTATTAAAACAAAATGTACACACATATAATTTAATG [CACACA_site8193]", "gcPBM binding intensity (ln)": "11.3 ± 0.73"},
      {"sequence": "TTAATATAATAGAAGTGTACACACATATTTATGTGT [XGTACX_site6672]", "gcPBM binding intensity (ln)": "11.5 ± 0.78"},
      {"sequence": "ATATATATATACATACGTACACACAAATATTAAAAT [XGTACX_site4007]", "gcPBM binding intensity (ln)": "11.6 ± 1.2"},
      {"sequence": "CTTAGGTGTTCATAGAGTACAAATAAAAAAATAAGA [XGTACX_site2294]", "gcPBM binding intensity (ln)": "11.3 ± 0.95"},
      {"sequence": "ATAGAATACATATATGAACACACAGAGTTTTAAAAA [CACACA_site8879]", "gcPBM binding intensity (ln)": "10.15 ± 0.042"},
      {"sequence": "AATTTTCATTTTAGAAGTACACACAAAAAATAAAAT [XGTACX_site4426]", "gcPBM binding intensity (ln)": "11.7 ± 1.1"},
      {"sequence": "AGGTCATACATAAAATGTACATATATATAAATATAT [XGTACX_site7147]", "gcPBM binding intensity (ln)": "10.9 ± 0.54"},
      {"sequence": "TTTTGTTGAAAAGTAAGATATTCCAACATGTTTTTA [CACACA_negctrl_site391]", "gcPBM binding intensity (ln)": "9.88 ± 0.014"},
      {"sequence": "AATTTCCTTTTTTAAAGTACACAAAAGTTCACTTTG [XGTACX_site4460]", "gcPBM binding intensity (ln)": "11.6 ± 0.98"},
      {"sequence": "TTTAAAAATTAATTCTGTACACATTTTTATTATATT [XGTACX_site4212]", "gcPBM binding intensity (ln)": "11.5 ± 0.81"},
      {"sequence": "CCCCCCCACAGACACACACACATACATACCACATAT [CACACA_site2306]", "gcPBM binding intensity (ln)": "11.8 ± 0.76"},
      {"sequence": "AATACAATAAAAAAAAGTACACATGTATAAAAAATT [XGTACX_site8270]", "gcPBM binding intensity (ln)": "11.6 ± 0.8"},
      {"sequence": "AATTATTTTATGAAAAGTACACATTGTTTTAATTCT [XGTACX_site4506]", "gcPBM binding intensity (ln)": "11.4 ± 0.98"},
      {"sequence": "ACAGACGTTCAAAGGTGTACGCAAAATGAATAATAT [XGTACX_site7565]", "gcPBM binding intensity (ln)": "11.6 ± 1"},
      {"sequence": "TAGGTGTTAAAAAATACACACACAAAAAAAAAAAAA [CACACA_site7927]", "gcPBM binding intensity (ln)": "9.93 ± 0.45"},
      {"sequence": "TATATATATATAATGTGTACATACTAAATAGAGGAC [XGTACX_site4153]", "gcPBM binding intensity (ln)": "11.7 ± 1.1"},
      {"sequence": "ATATAATAAACGTGTACACAATTAAATTATTATATA [CACACA_site5017]", "gcPBM binding intensity (ln)": "11.7 ± 1.1"},
      {"sequence": "TCTTGTTTATCAACAGCACACACAACAACAACAACA [CACACA_site8046]", "gcPBM binding intensity (ln)": "10.1 ± 0.23"},
      {"sequence": "AATAAATAAAGAAGTACACACATATATATATATATA [CACACA_site4314]", "gcPBM binding intensity (ln)": "11.7 ± 1.1"},
      {"sequence": "TAGATATATAATTTGCGTACACAAATAATATATTTT [XGTACX_site6397]", "gcPBM binding intensity (ln)": "11.4 ± 0.97"},
      {"sequence": "GTGTAATATATTTTTCGTACATATTATATATATATA [XGTACX_site1675]", "gcPBM binding intensity (ln)": "11 ± 0.69"},
      {"sequence": "AAAAAAAAAAAAAAAAGTACAAATAAAAAAAAAATA [XGTACX_site4814]", "gcPBM binding intensity (ln)": "11.4 ± 0.85"},
      {"sequence": "TAATAAATAAGACACACACACATATATATATATTAT [CACACA_site1389]", "gcPBM binding intensity (ln)": "10.01 ± 0.042"},
      {"sequence": "AAATTGTAGCACCAAGCATGCTAAAAGGACATATGA [TGCATGCA_site717]", "gcPBM binding intensity (ln)": "10.8 ± 0.34"},
      {"sequence": "TCATATTCCAAAAAAAAAAAAAAAAAAAAAAAAATA [CACACA_negctrl_site1293]", "gcPBM binding intensity (ln)": "9.66 ± 0.3"},
      {"sequence": "AGAATTAAAATAATACGTACACACATGTATAATACA [XGTACX_site1878]", "gcPBM binding intensity (ln)": "11.5 ± 0.82"},
      {"sequence": "TTGTAATATCTTGTCACACATATATATATATATATA [CACACA_site4937]", "gcPBM binding intensity (ln)": "10.1 ± 0.26"},
      {"sequence": "CAAAAGTAAGCACGCACACACAACATGAAATAAACT [CACACA_site6223]", "gcPBM binding intensity (ln)": "10.29 ± 0.078"},
      {"sequence": "GTAATTTTAAAGAAAAGTACACATTTATTAATTATT [XGTACX_site4468]", "gcPBM binding intensity (ln)": "11.5 ± 1.2"},
      {"sequence": "AATACTAAAAAGTGTACACATACATAAAAAATTGCA [CACACA_site5620]", "gcPBM binding intensity (ln)": "11.6 ± 0.87"},
      {"sequence": "TTTCTCCCATTTTTTAGTACACAAAATATATATGTA [XGTACX_site7218]", "gcPBM binding intensity (ln)": "11.7 ± 1.1"},
      {"sequence": "TAATTTTCATATTTCTGTACATATATTATAAATATA [XGTACX_site3480]", "gcPBM binding intensity (ln)": "11 ± 0.69"},
      {"sequence": "AGTTTGATTTTTTCTTATAATATATTATTATATATT [CACACA_negctrl_site376]", "gcPBM binding intensity (ln)": "9.975 ± 0.021"},
      {"sequence": "ATATATATAAATATATGTACTAATATATACATATAT [XGTACX_site2289]", "gcPBM binding intensity (ln)": "11 ± 0.69"},
      {"sequence": "TAATATATTAATTTTTGTACTTAATTATATGTTTTT [XGTACX_site5654]", "gcPBM binding intensity (ln)": "10.9 ± 0.63"},
      {"sequence": "AATAATTTAATACATACACACGTATATCTTTTTTTT [CACACA_site8632]", "gcPBM binding intensity (ln)": "9.955 ± 0.078"},
      {"sequence": "TCAAAGGAATTTTTATGTACATATAAACTTTATTCT [XGTACX_site3432]", "gcPBM binding intensity (ln)": "11.2 ± 0.76"},
      {"sequence": "TATATTTTTATATTTTGTACATATAGTAAATATAAA [XGTACX_site4768]", "gcPBM binding intensity (ln)": "10.8 ± 0.51"},
      {"sequence": "TTATAAAATTACTTGGTGCATTAGAATATTTCAATA", "gcPBM binding intensity (ln)": "10.1 ± 0.3"},
      {"sequence": "TATTTTGAAAATAAAAGTACAAATTTTATATTTAAA [XGTACX_site3238]", "gcPBM binding intensity (ln)": "11.1 ± 0.83"}
    ]}
  ]
}
